Several values for one entry are separate records, joined by “and”; a condition that tells them apart may be missing. Equal values may be shown once. The panel holds about 83,000 compounds, 20% with a hit somewhere; the sample as a whole holds those more often.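 Interpretation: 100, growth as untreated; towards 0, rising growth inhibition; 0, no net growth; 0 to -100, cell death. Compounds scoring below 10 were considered active.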 Activity calls are given as the source filed them.
How the values were obtained:
Assay in all cases: NCI-60 one-dose screen, 48 h (100 = growth as untreated, 0 = no growth, -100 = all killed)
T-47D breast = system: T-47D breast
BT-549 breast = system: BT-549 breast
MDA-MB-435 melanoma = system: MDA-MB-435 melanoma
SW-620 colon = system: SW-620 colon
MCF7 breast = system: MCF7 breast
HCT-116 colon = system: HCT-116 colon
HCC-2998 colon = system: HCC-2998 colon
KM12 colon = system: KM12 colon

Measured: growth

Cc1ccc2nc3c(nc2c1)-c1cccc2cccc-3c12
inactive: T-47D breast; 10 µM unless noted 87.6% | BT-549 breast; 10 µM unless noted 111% | MDA-MB-435 melanoma; 10 µM unless noted 103% | SW-620 colon; 10 µM unless noted 71.1% | MCF7 breast; 10 µM unless noted 38.3% | HCT-116 colon; 10 µM unless noted 89.4% | HCC-2998 colon; 10 µM unless noted 103% | KM12 colon; 10 µM unless noted 75.4%

CC12CCC(CC1)C(C)(C)O2
inactive: T-47D breast; 10 µM unless noted 97.9% | BT-549 breast; 10 µM unless noted 98.9% | MDA-MB-435 melanoma; 10 µM unless noted 100% | SW-620 colon; 10 µM unless noted 104% | MCF7 breast; 10 µM unless noted 98.7% | HCT-116 colon; 10 µM unless noted 112% | HCC-2998 colon; 10 µM unless noted 107% | KM12 colon; 10 µM unless noted 109%

CCCCCn1sc(=O)n(Cc2ccc(CNC(=O)C(C)c3ccc(CC(C)C)cc3)cc2)c1=O (stereo unspecified)
98.1% (inactive) and -61.5% (active): MDA-MB-435 melanoma; 10 µM unless noted
88.7% (inactive) and -14.3% (active): KM12 colon; 10 µM unless noted
87.6% (inactive) and -73.1% (active): SW-620 colon; 10 µM unless noted
99.1% (inactive) and -82.4% (active): BT-549 breast; 10 µM unless noted
93.2% (inactive) and -43.1% (active): MCF7 breast; 10 µM unless noted
86.4% (inactive) and -44.8% (active): T-47D breast; 10 µM unless noted
103% (inactive) and -82.6% (active): HCT-116 colon; 10 µM unless noted
105% (inactive) and -64.3% (active): HCC-2998 colon; 10 µM unless noted

O=C(Nc1cccc(Cl)c1)c1cc2ccccc2cc1O
15.5% (inactive) and 2.04% (active): T-47D breast; 10 µM unless noted
active: BT-549 breast; 10 µM unless noted 6.65% and 0.941%
18.9% (inactive) and 6.81% (active): HCT-116 colon; 10 µM unless noted
inactive: MDA-MB-435 melanoma; 10 µM unless noted 28.8% and 13.9% | SW-620 colon; 10 µM unless noted 13.1% and 13.9% | MCF7 breast; 10 µM unless noted 35.5% and 16.9% | HCC-2998 colon; 10 µM unless noted 27.4% | KM12 colon; 10 µM unless noted 15.4% and 11.8%

Nc1ccccc1Nc1ccccc1
inactive: T-47D breast; 10 µM unless noted 88.1% and 83.5% | BT-549 breast; 10 µM unless noted 70.9% and 58.4% | MDA-MB-435 melanoma; 10 µM unless noted 91.5% | SW-620 colon; 10 µM unless noted 106% and 112% | MCF7 breast; 10 µM unless noted 93.8% and 91.8% | HCT-116 colon; 10 µM unless noted 86.6% and 88.8% | HCC-2998 colon; 10 µM unless noted 98.7% and 96.4% | KM12 colon; 10 µM unless noted 85.8% and 79.6%

NC(=O)c1ccccc1OCC(O)CO (stereo unspecified)
inactive: T-47D breast; 10 µM unless noted 130% | BT-549 breast; 10 µM unless noted 109% | MDA-MB-435 melanoma; 10 µM unless noted 90% | SW-620 colon; 10 µM unless noted 101% | MCF7 breast; 10 µM unless noted 94.1% | HCT-116 colon; 10 µM unless noted 112% | HCC-2998 colon; 10 µM unless noted 114% | KM12 colon; 10 µM unless noted 115%

CCc1c(CC(=O)O)c2cc(C)ccc2n1Cc1ccc(Cl)cc1
86.3% (inactive) and -2.2% (active): T-47D breast; 10 µM unless noted
inactive: BT-549 breast; 10 µM unless noted 94% and 183% | MDA-MB-435 melanoma; 10 µM unless noted 114% and 97.4% | SW-620 colon; 10 µM unless noted 102% | MCF7 breast; 10 µM unless noted 98.1% and 95.4% | HCT-116 colon; 10 µM unless noted 97.1% and 110% | HCC-2998 colon; 10 µM unless noted 125% and 98.4% | KM12 colon; 10 µM unless noted 96% and 95.3%

CC[N+](CC)(CC(=O)Nc1c(C)cccc1C)Cc1ccccc1
inactive: T-47D breast; 10 µM unless noted 86.9% and 95.1% | BT-549 breast; 10 µM unless noted 63.8% and 106% | MDA-MB-435 melanoma; 10 µM unless noted 94.7% and 99.3% | SW-620 colon; 10 µM unless noted 90.1% and 97.1% | MCF7 breast; 10 µM unless noted 95.7% and 99.8% | HCT-116 colon; 10 µM unless noted 97.3% and 100% | HCC-2998 colon; 10 µM unless noted 102% | KM12 colon; 10 µM unless noted 101% and 88.9%

O=C(O)c1sccc1O
inactive: T-47D breast; 10 µM 53.9% | T-47D breast; 100 µM 18.2% | MDA-MB-435 melanoma; 10 µM 77.8% | SW-620 colon; 10 µM 93.3% | SW-620 colon; 100 µM 24% | MCF7 breast; 10 µM unless noted 15.4% [100 µM] | HCT-116 colon; 10 µM unless noted 15.5% [100 µM] | HCC-2998 colon; 10 µM 109% | HCC-2998 colon; 100 µM 38.5% | KM12 colon; 10 µM 78.3%
active: MDA-MB-435 melanoma; 100 µM 0.533% | KM12 colon; 100 µM 2.5%

O=C1c2ccccc2C(=O)N1/N=C/c1ccc2c(c1)OCO2
inactive: T-47D breast; 10 µM unless noted 99.9% | BT-549 breast; 10 µM unless noted 97.2% | MDA-MB-435 melanoma; 10 µM unless noted 114% | SW-620 colon; 10 µM unless noted 107% | MCF7 breast; 10 µM unless noted 91.3% | HCT-116 colon; 10 µM unless noted 95% | HCC-2998 colon; 10 µM unless noted 116% | KM12 colon; 10 µM unless noted 113%

CC1=C(/C=C/C(C)=C/C=C/C(C)=C/C(=O)Nc2ccc(O)cc2)C(C)(C)CCC1
active: T-47D breast; 10 µM unless noted 5.78% | MCF7 breast; 10 µM unless noted 8.82%
inactive: BT-549 breast; 10 µM unless noted 21.9% | MDA-MB-435 melanoma; 10 µM unless noted 31.7% | SW-620 colon; 10 µM unless noted 67.2% | HCT-116 colon; 10 µM unless noted 55.3% | HCC-2998 colon; 10 µM unless noted 51% | KM12 colon; 10 µM unless noted 34.2%

Cc1[nH]c(-c2nc3ccccc3[nH]2)c(C)c1C(=O)NC(C)C1CCCCC1 (stereo unspecified)
active: T-47D breast; 100 µM -58.1% | BT-549 breast; 100 µM -81.6% | MDA-MB-435 melanoma; 100 µM -94.8% | SW-620 colon; 100 µM -68.8% | MCF7 breast; 100 µM -73.7% | HCT-116 colon; 100 µM -76.8% | KM12 colon; 100 µM -91.8%
inactive: T-47D breast; 10 µM 89% | BT-549 breast; 10 µM 95.5% | MDA-MB-435 melanoma; 10 µM 37.5% | SW-620 colon; 10 µM 92.9% | MCF7 breast; 10 µM 71.1% | HCT-116 colon; 10 µM 85.5% | KM12 colon; 10 µM 84.4%

CNC(=O)c1cc(Oc2ccc(CC(=O)Nc3cc(C(C)(C)C)nn3C)cc2)ccn1
inactive: T-47D breast; 1 µM 57.4% | T-47D breast; 10 µM 44.7% | T-47D breast; 30 µM 51.7% | MDA-MB-435 melanoma; 1 µM 78.1% | MDA-MB-435 melanoma; 10 µM 61.8% | MDA-MB-435 melanoma; 30 µM 67.9% | SW-620 colon; 1 µM 106% | SW-620 colon; 10 µM 87.2% | SW-620 colon; 30 µM 97.8% | MCF7 breast; 1 µM 61.4% | MCF7 breast; 10 µM 53.5% | MCF7 breast; 30 µM 44.4% | HCT-116 colon; 1 µM 65% | HCT-116 colon; 10 µM 33.9% | HCT-116 colon; 30 µM 47.4% | KM12 colon; 1 µM 88.4% | KM12 colon; 10 µM 58.5% | KM12 colon; 30 µM 64.6%

COc1cc2nc(N3CCN(C(=O)C4COc5ccccc5O4)CC3)nc(N)c2cc1OC (stereo unspecified)
inactive: T-47D breast; 10 µM unless noted 91.2% and 93.6% and 96% | BT-549 breast; 10 µM unless noted 86.9% and 96.6% and 105% | MDA-MB-435 melanoma; 10 µM unless noted 96.5% and 90.2% and 92.2% | SW-620 colon; 10 µM unless noted 92% and 97.7% and 109% | MCF7 breast; 10 µM unless noted 91.7% and 95.2% and 101% | HCT-116 colon; 10 µM unless noted 105% and 79.8% and 104% | HCC-2998 colon; 10 µM unless noted 102% and 105% and 108% | KM12 colon; 10 µM unless noted 103% and 99.6% and 102%

CC#C[C@]1(O)CC[C@H]2[C@@H]3CCC4=CC(=O)CCC4=C3[C@@H](c3ccc4c(c3)OCO4)C[C@@]21C
inactive: T-47D breast; 10 µM 45% | MDA-MB-435 melanoma; 10 µM 94.7% | SW-620 colon; 10 µM 84.7% | MCF7 breast; 10 µM 82.2% | HCT-116 colon; 10 µM 78.4% | KM12 colon; 10 µM 86.3%
active: T-47D breast; 100 µM -16.5% | MDA-MB-435 melanoma; 100 µM -35.6% | SW-620 colon; 100 µM 4.2% | MCF7 breast; 100 µM -4.09% | HCT-116 colon; 100 µM -78.5% | KM12 colon; 100 µM -42.3%

CO/N=C/C=C\C(=O)N/C=C/C[C@H]1/C=C/[C@H](O)/C=C\C=C\c2cccc(O)c2C(=O)O1
17.5% (inactive) and 8.83% (active): SW-620 colon; 10 µM unless noted
inactive: T-47D breast; 10 µM unless noted 16.4% and 17.4% | BT-549 breast; 10 µM unless noted 31.6% and 46.9% | MCF7 breast; 10 µM unless noted 35.6% and 26.1% | HCT-116 colon; 10 µM unless noted 21.3% and 14.9% | HCC-2998 colon; 10 µM unless noted 59.3% and 29.1% | KM12 colon; 10 µM unless noted 34.3% and 20.8%
active: MDA-MB-435 melanoma; 10 µM unless noted 6.42% and -15.8%

CCc1ccccc1-n1c(N)c(C#N)c(-c2ccc(OC)c(OC)c2)c(C#N)c1=O
active: T-47D breast; 100 µM 3.67% | BT-549 breast; 100 µM -17.8%
inactive: T-47D breast; 10 µM 102% | BT-549 breast; 10 µM 109% | MDA-MB-435 melanoma; 10 µM 113% | MDA-MB-435 melanoma; 100 µM 82.5% | MCF7 breast; 10 µM 115% | MCF7 breast; 100 µM 10.4% | HCT-116 colon; 10 µM 110% | HCT-116 colon; 100 µM 27.8% | HCC-2998 colon; 10 µM 122% | HCC-2998 colon; 100 µM 79.6% | KM12 colon; 10 µM 99.3% | KM12 colon; 100 µM 45.6%

CCC(O)c1ccccc1 (stereo unspecified)
inactive: T-47D breast; 10 µM unless noted 106% and 102% | BT-549 breast; 10 µM unless noted 133% | MDA-MB-435 melanoma; 10 µM unless noted 89.8% and 107% | SW-620 colon; 10 µM unless noted 109% and 104% | MCF7 breast; 10 µM unless noted 103% and 95.6% | HCT-116 colon; 10 µM unless noted 86.7% and 108% | KM12 colon; 10 µM unless noted 116% and 108%
active: HCC-2998 colon; 10 µM unless noted -87.7%

COc1ccc(Cl)cc1C(=O)NCCc1ccc(S(=O)(=O)NC(=O)NC2CCCCC2)cc1
inactive: T-47D breast; 10 µM 86% and 87.6% | T-47D breast; 100 µM 52.3% | BT-549 breast; 10 µM 109% and 107% | BT-549 breast; 100 µM 67% | MDA-MB-435 melanoma; 10 µM 103% and 107% | MDA-MB-435 melanoma; 100 µM 69.5% | MCF7 breast; 10 µM 108% and 102% | MCF7 breast; 100 µM 66.1% | HCT-116 colon; 10 µM 110% and 96.1% | HCT-116 colon; 100 µM 67.3% | KM12 colon; 10 µM 109% and 108% | KM12 colon; 100 µM 60.1%

Reference: PubChem BioAssay (NCI)
